# Among all 290,000 compounds or so, about 3,300 (1.1%) were called active. Rule as the data show it: active = binding response below about 67% or above about 130%; inconclusive = no clear call, values can overlap the other calls; inactive = in between. Only a selection was taken, and actives are over-represented in it overall.
# Biological target: Mitogen-activated protein kinase kinase kinase 2 (Homo sapiens) (UniProt Q9Y2U5)
# Assay: modulators of MEK5 binding to wildtype MEKK2, primary screen, biochemical, multiplex bead flow cytometry, Alexa488-MEK5 (AID 1531)
# Settings: Alexa488-MEK5 binding to MEKK2 WT, at 10 µM, actives lie on both sides
row,Compound,binding response (% of control)
1,Cc1cc([N+](=O)[O-])ccc1NC(=O)c1ccc(NC(=O)C(C)C)cc1,101% (inactive)
2,Cc1c(C)n(Cc2ccc(Cl)cc2)c2ccc(C(=O)NCCCN3CCOCC3)cc12,138% (active)
3,CCn1c(CC(=O)Nc2ccccc2)nnc1SCC(=O)N1CCOCC1,96% (inactive)
4,O=C1CCNCCN1[C@H](CO)Cc1ccccc1,110% (inactive)
5,CCOc1ccc(CNC(=O)C2CCCN(c3nnc(C)c4c(C)n(-c5ccccc5)nc34)C2)cc1 (stereo not given),105% (inactive)
6,CS(=O)(=O)N1CCN(C(=O)CSc2ccccc2)CC1,101% (inactive)
7,Cc1cc(C(=O)NCCCc2ccccc2)no1,99% (inactive)
8,Cc1cc(C)c(NC(=O)C[N+](C)(C)CC(O)COc2cccc3ccccc23)c(C)c1 (stereo not given),149% (active)
9,COC(=O)c1c(C)cc(O)c(C)c1O,104% (inactive)
10,Cc1[nH]c2ccccc2c1C(=O)COC(=O)c1c(-c2ccccc2)noc1C,113% (inactive)
11,COc1ccc(Cn2c(-c3ccc(Cl)cc3)c[n+]3ccccc23)cc1,112% (inactive)
12,COc1ccc2[nH]c3nc(SCC(=O)NC4CC4)nnc3c2c1,104% (inactive)
13,Cc1cccc(NC(=O)c2ccc(S(=O)(=O)N(C)CC3CCCO3)cc2)c1C (stereo not given),99% (inactive)
14,CCCOc1ccc(Cc2c(O)nc(N)[nH]c2=O)cc1C,105% (inactive)
15,O=C(Nc1cn(-c2ccccc2)nc1-c1ccccc1)c1ccccc1,96% (inactive)
16,CC(=O)N1c2ccc(S(=O)(=O)N3CCCC(C(=O)Nc4cccc(F)c4)C3)cc2CC1C (stereo not given),106% (inactive)
17,O=C(Nc1ccc(Cl)cc1)OCc1cc(-c2ccccc2)on1,112% (inactive)
18,COc1cccc(OCC(=O)Nc2ccccc2C(N)=O)c1,115% (inactive)
19,COc1ccc(C)cc1Nc1n[n+](-c2ccccc2)c(-c2cccc(Cl)c2Cl)s1,120% (inactive)
20,CCOc1ccc(N(CC(=O)NCCOc2ccccc2OC)S(=O)(=O)c2ccccc2)cc1,104% (inactive)
21,Cc1nn(-c2ccccc2)c(C)c1NC(=O)COc1ccc(Cl)cc1Cl,103% (inactive)
22,O=S(=O)(NCC1CC1)c1ccc(F)c(Cl)c1,97% (inactive)
23,O=C(c1ccco1)N1CCN(C(=S)Nc2cc(F)cc(F)c2)CC1,102% (inactive)
24,CN(C)CCCNC(=S)N1CCC(c2nc3ccccc3[nH]2)CC1,116% (inactive)

row,Compound,binding response (% of control)
1,COc1ccc(CNC(=O)C2CCN(S(C)(=O)=O)CC2)cc1,42% [inhibitor] (active)
2,COC(=O)CN1C(=O)[C@H]2[C@@H](/C=C/c3ccccc3)N3C(=O)CN(CC4CC4)C(=O)[C@@]3(Cc3ccccc3)[C@H]2C1=O,104% (inactive)
3,Cc1ccc(C)c(CN2CCC(CNC(=O)Nc3ccc(C)c(F)c3)CC2)c1,150% (active)
4,Cc1ccc2sc(N(CCN(C)C)C(=O)/C=C/c3cccs3)nc2c1C,151% (active)
5,COc1ccccc1N1N=C(c2cccs2)CC1c1ccccc1 (stereo not given),93% (inactive)
6,Cc1cccc(Nc2nc(NCCO)nc(N3CCCC3)n2)c1,109% (inactive)
7,COCCNC(=S)N/N=C/c1c(C)[nH]c2ccccc12,24% (active)
8,COc1ccc(CC(=O)N/N=C(\C)c2ccccn2)cc1,99% (inactive)
9,CCC(C)C(=O)Nc1ccccc1N1CCN(c2ccc(F)cc2)CC1 (stereo not given),101% (inactive)
10,CCOC(=O)C(Cc1ccc(N)cc1)N1C(=O)c2ccccc2C1=O (stereo not given),106% (inactive)
11,CCOC(=O)c1c(-c2cccc(C)c2)csc1NC(=O)c1c(-c2ccccc2)noc1C,84% (inactive)
12,COc1ccc(CCNS(=O)(=O)c2cc3c(cc2C)NC(=O)CO3)cc1OC,98% (inactive)
13,CCOc1ccc(S(=O)(=O)N(CC(=O)O)c2ccccc2)cc1,6% [inhibitor] (active)
14,CC1CN(C(=O)CCC(=O)NCc2cccnc2)c2ccccc2O1 (stereo not given),103% (inactive)
15,O=C(Nc1cnn(Cc2ccc(Cl)cc2)c1)C1CCCC1,110% (inactive)
16,CC(C)C[C@H](NC(=O)C1CCC(CNC(=O)[C@@H]2CCCN2C(=O)OC(C)(C)C)CC1)C(=O)O (stereo not given in full),103% (inactive)
17,Nc1nc(Nc2ccccc2F)nc(NC2CCCCC2)c1[N+](=O)[O-],98% (inactive)
18,COc1ccc(CNC(=O)c2nnn(CC(=O)Nc3cc(C)cc(C)c3)c2N)cc1,101% (inactive)
19,Cc1cccc(C)c1OCC(O)CN1CCCCC1 (stereo not given),94% (inactive)
20,C=CC1=C(C(=O)O)N2C(=O)[C@@H](NC(=O)/C(=N/OCC(=O)O)c3csc(N)n3)[C@H]2SC1,98% (inactive)
21,Cc1ccc(C23CC4CC(CC(C(=O)NCC(=O)O)(C4)C2)C3)cc1,105% (inactive)
22,Cc1ccc(C)c(NS(=O)(=O)c2c(C)[nH]c(C)c2C(=O)N2CCCCC2)c1,103% (inactive)
23,OC(CNCC1CCCO1)Cn1c2ccc(Br)cc2c2cc(Br)ccc21 (stereo not given),141% (active)
24,CCN(CC)CCn1cnc2c1c(=O)[nH]c(=O)n2Cc1ccccc1,104% (inactive)

row,Compound,binding response (% of control)
1,Cc1ccc2c(c1)N(CC(=O)NCCCN1CCCCC1)C(=O)c1cccnc1O2,106% (inactive)
2,Cc1cccc(C(=O)OC(C)CN2CCN(C)CC2)c1 (stereo not given),97% (inactive)
3,CCOC(=O)c1ccc(N2C(=O)CC(N3CCN(C(=O)c4ccccc4)CC3)C2=O)cc1 (stereo not given),96% (inactive)
4,O=C(Nc1nnc(C2CC2)s1)c1cc(Cl)sc1Cl,102% (inactive)
5,O=C(NCc1ccccc1Cl)c1csc2c1CCCCC2,93% (inactive)
6,C#CCOCCOCCOCCNc1nc(N2CCN(C(=O)C([C@@H](C)CC)n3cc(C(N)COC(=O)C(F)(F)F)nn3)CC2)nc(N2CCN(C(=O)[C@H](Cc3ccc(O)cc3)n3cc(C(N)[C@H](C)CC)nn3)CC2)n1 (stereo not given in full),120% (inactive)
7,CCN(CC)CCC(c1ccc2c(c1)OCO2)c1c(OC)cc(OC)c2c(-c3ccccc3)cc(=O)oc12 (stereo not given),137% (active)
8,Cc1c(CCOC(=O)c2cc([N+](=O)[O-])ccc2Cl)sc[n+]1CCCCS(=O)(=O)[O-],97% (inactive)
9,CCS(=O)(=O)C1=NSC2=NC(=O)/C(=C\c3cc(C)n(-c4cccc(OC)c4)c3C)C(=N)N21,98% (inactive)
10,CN=C1SC(C(=O)O)CC(=O)N1C (stereo not given),3% (active)
11,CCN1C(=S)N[C@@H](CCc2ccccc2)[C@H](C(=O)OC)[C@H]1C,98% (inactive)
12,CCC(Cc1ccccc1)NS(=O)(=O)c1ccc2c(c1)NC(=O)CS2 (stereo not given),102% (inactive)
13,COc1ccc(S(=O)(=O)NC(C)C(=O)NCc2ccncc2)cc1Cl (stereo not given),98% (inactive)
14,Cc1cc(C)n(CC(O)COc2ccc(C(C)(C)C)cc2)n1 (stereo not given),107% (inactive)
15,C=CCN1C=C2C(=O)C(C)(OC(=O)CCc3ccccc3)C(=O)C=C2C=C1c1ccc(C#N)cc1 (stereo not given),142% (active)
16,COC(C/C=C/C(=O)[C@@H](C)OCc1ccccc1)OC,99% (inactive)
17,CCc1ccc(-c2cc3c(=O)n(CC(=O)NCCCN4CCN(Cc5ccccc5)CC4)nc(C)n3n2)cc1,141% (active)
18,CCOC(=O)C1CCN(c2ccc(C(=O)O)cc2[N+](=O)[O-])CC1,101% (inactive)
19,CCOC(=O)C1(Cc2ccccc2C(F)(F)F)CCN(C(=O)c2cc(C)n(C)n2)CC1,91% (inactive)
20,O=C(Nc1ccc(Cl)c(Cl)c1)c1ccccc1NC(=O)C1CC=CCC1C(=O)O (stereo not given),104% (inactive)
21,Cc1cccc(OCC(O)CN2CCN(CCN3C(=O)c4cccc5cccc(c45)C3=O)CC2)c1C (stereo not given),146% (active)
22,C/C=C/C(=O)OCc1csc(CC(=O)Nc2ccccc2C)n1,94% (inactive)
23,COc1cc(CC(=O)N2CCC(n3nccc3NC(=O)C3CC3)CC2)cc(OC)c1OC,103% (inactive)
24,CCN1C(=NCc2ccc(OC)cc2)N[C@@H](CCc2ccccc2)[C@H](C(=O)NCc2ccc(OC)cc2)[C@H]1C,139% (active)

row,Compound,binding response (% of control)
1,CC(C(=O)c1ccc(-c2ccccc2)cc1)[n+]1cccc(Br)c1 (stereo not given),123% (inactive)
2,Cn1cc(CCC(=O)NC2CC2)c2ccccc21,96% (inactive)
3,O=C(O)c1ccccc1C(=O)Nc1ccccc1[N+](=O)[O-],0% (active)
4,CS(=O)(=O)Nc1cccc(C2=NN(C(=O)c3cccc(F)c3)C(c3cccs3)C2)c1 (stereo not given),102% (inactive)
5,Nc1nc(Nc2ccccc2)nc(NCCO)c1[N+](=O)[O-],98% (inactive)
6,O=C(c1ccco1)N1CCN(c2cccc(Cl)c2)CC1,-2% [inhibitor] (active)
7,O=C(O)C(c1ccccc1)N1C(=O)/C(=C\c2ccc(-c3cccc(Cl)c3)o2)SC1=S (stereo not given),85% (inactive)
8,CC1(C)S[C@@H]2[C@H](NC(=O)COc3ccccc3)C(=O)N2C1C(=O)OCc1ccccc1 (stereo not given in full),93% (inactive)
9,COc1ccccc1OCC(O)CN1CCOCC1 (stereo not given),109% (inactive)
10,CN(C)CC(O)COc1ccc(C(C)(C)c2ccc(OCC(O)CN(C)C)cc2)cc1 (stereo not given),225% (active)
11,O=C(NCc1ccccc1)C1=C[C@@H](c2ccccc2)C[C@@H](OCCCCO)O1,101% (inactive)
12,N=c1c2c(-c3ccccc3)c(-c3ccccc3)oc2ncn1Cc1ccco1,92% (inactive)
13,CCN1CCN(CCNC(=O)c2ccc3c(c2)NC(=O)/C(=C\c2ccc(OC)c(OC)c2)S3)CC1,131% (inactive)
14,O=C(N/N=C/c1cccc(O)c1)c1cc2c(ccc3ccccc32)o1,97% (inactive)
15,Cc1ccccc1Cn1c(=O)[nH]c2ccccc21,48% (inactive)
16,COc1cccc(N(CC(=O)NC2CCCCCC2)S(=O)(=O)c2ccccc2)c1,111% (inactive)
17,COc1ccc(C2CC(c3cccs3)=NN2c2ccc(F)cc2)cc1OC (stereo not given),88% (inactive)
18,O=C(O)C1CCN(c2ccc([N+](=O)[O-])cc2[N+](=O)[O-])CC1,46% [inhibitor] (active)
19,COc1ccc(C(=O)NC(=S)N2CCNC(=O)C2CC(=O)OC(C)C)cc1 (stereo not given),107% (inactive)
20,O=C(CN1CCc2ccccc21)NC(c1ccccc1)c1ccccc1,95% (inactive)
21,O=C(Cn1cnc([N+](=O)[O-])n1)NCCc1ccccc1,100% (inactive)
22,Cc1cccc(NC(=O)Nc2cccc(Oc3c(F)c(F)c(F)c(F)c3F)c2)c1,235% (active)
23,COCCCNC(=O)[C@H]1N2C(=O)c3ccccc3C2SC1(C)C (stereo not given in full),103% (inactive)
